Activity calls are given as the source filed them. Rule for the calls: active = hit-call score of the fitted dose curve at least 0.9, where 1 is the maximum; inactive = score below 0.9.
Legend:
[1] = read-out: Tissue plasminogen activator (tPA), PLAT (gene 5327); test: BSK_BE3C_tPA: BioMAP Diversity Plus: BE3C Assay for Tissue plasminogen activator (tPA) Biomarker Activity (AID 2283041); settings: primary human bronchial epithelial cells; actives raise or lower the signal
Summary of the method: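 ELISA read-out of tPA on human primary bronchial epithelial cells, 24 h post-dosing; bidirectional fit vs DMSO negative control/baseline.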

[2] = read-out: Interleukin-8 (IL8), CXCL8 (gene 3576); test: BSK_CASM3C_IL8: BioMAP Diversity Plus: CASM3C Assay for Interleukin-8 (IL8) Biomarker Activity (AID 2283042); settings: primary human coronary artery smooth muscle cells; actives raise or lower the signal;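 note: IL-8 protein level quantified by ELISA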
[3] = read-out: Human Leukocyte Antigen - DR isotype (HLADR), HLA-DRA (gene 3122); test: BSK_CASM3C_HLADR: BioMAP Diversity Plus: CASM3C Assay for Human Leukocyte Antigen - DR isotype (HLADR) Biomarker Activity (AID 2283043); settings: primary human coronary artery smooth muscle cells; actives raise or lower the signal;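 note: cell-surface HLA-DR protein level quantified by ELISA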
[4] = read-out: Macrophage colony-stimulating factor (MCSF), CSF1 (gene 1435); test: BSK_CASM3C_MCSF: BioMAP Diversity Plus: CASM3C Assay for Macrophage colony-stimulating factor (MCSF) Biomarker Activity (AID 2283044); settings: primary human coronary artery smooth muscle cells; actives raise or lower the signal;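 note: M-CSF protein amount quantified by ELISA after 24 h exposure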
[5] = read-out: Low-density lipoprotein receptor (LDLR), LDLR (gene 3949); test: BSK_CASM3C_LDLR: BioMAP Diversity Plus: CASM3C Assay for Low-density lipoprotein receptor (LDLR) Biomarker Activity (AID 2283045); settings: primary human coronary artery smooth muscle cells; actives raise or lower the signal;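 note: LDLR protein level on the cell surface quantified by ELISA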
[6] = read-out: Monocyte Chemoattractant Protein-1 (MCP1), CCL2 (gene 6347); test: BSK_CASM3C_MCP1: BioMAP Diversity Plus: CASM3C Assay for Monocyte Chemoattractant Protein-1 (MCP1) Biomarker Activity (AID 2283046); settings: primary human coronary artery smooth muscle cells; actives raise or lower the signal;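 note: MCP-1 level quantified by ELISA 24 h after dosing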
[7] = BSK_CASM3C_Proliferation: Cell Proliferation Assessment in the BioMAP Diversity Plus: CASM3C Assay (AID 2283047); settings: primary human coronary artery smooth muscle cells;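 note: sulforhodamine B total protein stain as relative cell number at 560 nm; sub-confluent cells exposed 48 h before staining; fitted both ways against DMSO so gain or loss of cell number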
[8] = read-out: Monokine induced gamma interferon (MIG), CXCL9 (gene 4283); test: BSK_CASM3C_MIG: BioMAP Diversity Plus: CASM3C Assay for Monokine induced gamma interferon (MIG) Biomarker Activity (AID 2283048); settings: primary human coronary artery smooth muscle cells; actives raise or lower the signal;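 note: MIG protein level measured by ELISA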
[9] = read-out: serum amyloid A (SAA), SAA1 (gene 6288); test: BSK_CASM3C_SAA: BioMAP Diversity Plus: CASM3C Assay for serum amyloid A (SAA) Biomarker Activity (AID 2283049); settings: primary human coronary artery smooth muscle cells; actives raise or lower the signal;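 note: SAA protein level quantified by ELISA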
[10] = BSK_CASM3C_SRB: Viability Assessment in the BioMAP Diversity Plus: CASM3C Assay (AID 2283050); settings: primary human coronary artery smooth muscle cells;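 note: total protein by SRB staining as cytotoxicity measure in parallel cultures; cells exposed to compound for 24 h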
[11] = read-out: Thrombomodulin, THBD (gene 7056); test: BSK_CASM3C_Thrombomodulin: BioMAP Diversity Plus: CASM3C Assay for Thrombomodulin Biomarker Activity (AID 2283051); settings: primary human coronary artery smooth muscle cells; actives raise or lower the signal;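 note: thrombomodulin protein level measured by ELISA 24 h after dosing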
[12] = read-out: Tissue Factor, F3 (gene 2152); test: BSK_CASM3C_TissueFactor: BioMAP Diversity Plus: CASM3C Assay for Tissue Factor Biomarker Activity (AID 2283052); settings: primary human coronary artery smooth muscle cells; actives raise or lower the signal;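 note: cell surface tissue factor protein level read by ELISA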
[13] = read-out: Interferon-gamma inducible Protein 10 (IP10), CXCL10 (gene 3627); test: BSK_hDFCGF_IP10: BioMAP Diversity Plus: hDFCGF Assay for Interferon-gamma inducible Protein 10 (IP10) Biomarker Activity (AID 2283053); settings: primary human foreskin fibroblasts; actives raise or lower the signal
Summary of the method: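 ELISA read-out of IP-10 (CXCL10) from primary human skin fibroblasts, 24 h after compound addition. Gain or loss of signal versus DMSO baseline, bidirectional curve fitting.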

[14] = read-out: Urokinase-type plasminogen activator receptor (uPAR), PLAUR (gene 5329); test: BSK_CASM3C_uPAR: BioMAP Diversity Plus: CASM3C Assay for Urokinase-type plasminogen activator receptor (uPAR) Biomarker Activity (AID 2283054); settings: primary human coronary artery smooth muscle cells; actives raise or lower the signal;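 note: cell-surface uPAR protein level quantified by ELISA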
[15] = read-out: Vascular cell adhesion molecule 1 (VCAM1), VCAM1 (gene 7412); test: BSK_CASM3C_VCAM1: BioMAP Diversity Plus: CASM3C Assay for Vascular cell adhesion molecule 1 (VCAM1) Biomarker Activity (AID 2283055); settings: primary human coronary artery smooth muscle cells; actives raise or lower the signal;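 note: VCAM-1 protein level quantified by ELISA on the cells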
[16] = read-out: Collagen III, COL3A1 (gene 1281); test: BSK_hDFCGF_CollagenIII: BioMAP Diversity Plus: hDFCGF Assay for Collagen III Biomarker Activity (AID 2283056); settings: primary human foreskin fibroblasts; actives raise or lower the signal
Summary of the method: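 Response relative to DMSO, fitted in both directions, reflects ELISA-measured collagen III in human primary skin fibroblasts 24 h after compound addition.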

[17] = read-out: Epidermal growth factor receptor (EGFR), EGFR (gene 1956); test: BSK_hDFCGF_EGFR: BioMAP Diversity Plus: hDFCGF Assay for Epidermal growth factor receptor (EGFR) Biomarker Activity (AID 2283057); settings: primary human foreskin fibroblasts; actives raise or lower the signal
Summary of the method: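 ELISA readout of EGFR on human dermal fibroblasts (primary foreskin cells), 24 h post-dosing; bidirectional curve fit vs DMSO baseline, gain or loss of signal scored.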

[18] = read-out: Interleukin-8 (IL8), CXCL8 (gene 3576); test: BSK_hDFCGF_IL8: BioMAP Diversity Plus: hDFCGF Assay for Interleukin-8 (IL8) Biomarker Activity (AID 2283058); settings: primary human foreskin fibroblasts; actives raise or lower the signal
Summary of the method: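 Fibroblast monolayers (human foreskin, hDFCGF) received test chemical for 24 h before ELISA detection of IL-8; either increases or decreases relative to DMSO count as activity.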

[19] = BSK_hDFCGF_Proliferation: Cell Proliferation Assessment in the BioMAP Diversity Plus: hDFCGF Assay (AID 2283059); settings: primary human foreskin fibroblasts;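 note: curves fitted for both rise and fall of signal versus DMSO baseline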
Summary of the method: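 Sub-confluent human foreskin fibroblast cultures receive test chemical […]. Relative cell number is quantified by sulforhodamine B staining (0.1%, after 10% TCA fixation) at 560 nm, with bidirectional fitting referenced to DMSO.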

[20] = read-out: Macrophage colony-stimulating factor (MCSF), CSF1 (gene 1435); test: BSK_hDFCGF_MCSF: BioMAP Diversity Plus: hDFCGF Assay for Macrophage colony-stimulating factor (MCSF) Biomarker Activity (AID 2283060); settings: primary human foreskin fibroblasts; actives raise or lower the signal
Summary of the method: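 fibroblasts (human foreskin, primary), 24 h post-dose; M-CSF by ELISA; bidirectional fit, DMSO = baseline.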

Measured: AC50

C[C@]12CC[C@@H]3c4ccc(O)cc4CC[C@H]3[C@@H]1CC[C@H]2O
active: [7] 13.2 µM | [15] 16 µM | [16] 12 µM
inactive: all other assays above

CCCCOC(=O)CC(CC(=O)OCCCC)(OC(C)=O)C(=O)OCCCC
active: [9] 20 µM
inactive: all other assays above

CCCC(=O)OCCC(C)C
inactive: all assays above

Cc1cc(F)ccc1-c1cc(N2CC[C@@H](O)[C@H]2CO)ncc1N(C)C(=O)C(C)(C)c1cc(C(F)(F)F)cc(C(F)(F)F)c1
inactive: [11] | [17]
active: [1] 9.81 µM | [2] 27.8 µM | [3] 26.5 µM | [4] 26.1 µM | [5] 24.4 µM | [6] 31 µM | [7] 28.3 µM | [8] 30.1 µM | [9] 31.7 µM | [10] 29.2 µM | [12] 22 µM | [13] 14.9 µM | [14] 31.1 µM | [15] 25.4 µM | [16] 24.1 µM | [18] 18.4 µM | [19] 10.9 µM | [20] 11.1 µM

c1ccc2n[nH]nc2c1
inactive: all assays above

O=C(OCCCCCCOC(=O)c1ccccc1)c1ccccc1
active: [11] 15.9 µM
not listed: [16]
inactive: all other assays above

Cc1cn([C@H]2C[C@H](N=[N+]=[N-])[C@@H](CO)O2)c(=O)[nH]c1=O
not listed: [17]
inactive: all other assays above

CN(C)c1ccc(C(=C2C=CC(=[N+](C)C)C=C2)c2ccc(N(C)C)cc2)cc1
active: [2] 5.56 µM | [3] 7.11 µM | [4] 6.36 µM | [5] 5.4 µM | [6] 1.07 µM | [7] 2.06 µM | [8] 8.07 µM | [9] 0.822 µM | [10] 7.66 µM | [12] 1.49 µM | [13] 4.07 µM | [14] 1.54 µM | [15] 8.39 µM | [16] 0.148 µM | [18] 6.66 µM | [19] 1.39 µM | [20] 1.77 µM
inactive: [11] | [17]

O=C(O)c1ccccc1-n1cc(C(=O)O)c(=O)c2cc(Nc3c(F)cc(F)cc3Cl)c(Cl)cc21
inactive: all assays above
